Sampled rows, rich in hits. Any-hit rate of the full collection: about 3.9%.
BoNT-F LC inh: BoNT F light chain protease inhibition; inhibition, % at 10 µM; AID 588497; 0.22% of 360,000 active; Multiplex microsphere protease cleavage assay, flow cytometry; in the data active = inhibition above about 35%, passing the limit was not always enough; inconclusive = no clear call, values can overlap the other calls
Anthrax LF prot: inhibitors of Bacillus anthracis lethal factor protease. AID 588501. P15917. 0.12% of 360,000 active. inhibition, % at 10 µM. multiplex microsphere protease cleavage assay, LF
CCHF vOTU inh: CCHFV vOTU protease inhibition; AID 651958; Pep-AMC fluorescence; 0.55% of 370,000 active; inhibition, % at 11.5 µM; in the data active = inhibition above about 30%
SARS 3CLpro inh: SARS-CoV 3CLpro protease inhibition | 0.14% of 290,000 active | inhibition, % at 6 µM | P0C6X7 | recombinant SARS-CoV 3CLpro, quenched FRET peptide cleavage; in the data active = inhibition above about 12%
BoNT A protease: blocks Botulinum neurotoxin A light chain protease. multiplex microsphere protease substrate cleavage, flow cytometry. inhibition, % at 10 µM. 0.17% of 360,000 active
Bead autofluor: counter-screen for toxin protease inhibitors: compound fluorescence; compound autofluorescence counterscreen, microsphere flow cytometry; stronger effect = higher value; fluorescence intensity (test concentration not listed); 3.1% of 360,000 active; AID 624483; in the data active = fluorescence intensity above about 16000; inconclusive = no clear call, values can overlap the other calls
Of the large screens only hits and unclear results are named; the others gave an inactive call. Rule as the data show it, unless noted: active = inhibition above about 30%; inconclusive = no clear call, values can overlap the other calls; inactive = below that.

CCC(C)[C@H](NC(=O)NCc1ccccn1)C(=O)OC (some centres undefined)	Bead autofluor 16131
Cc1ccccc1OCCn1c(=S)[nH]c2ccccc21	none
CCCOc1ccc(-c2nc(=S)[nH][nH]2)cc1	BoNT A protease inconclusive, Bead autofluor 22693
CCCOc1ccc(C2C(=O)N(C3CCCCCC3)CC(=O)N2Cc2ccco2)cc1OC (centres undefined)	Bead autofluor 22488
CCNC(=S)NNC(=O)c1cc(C2CC2)nc2ccccc12	Bead autofluor 22689
CC(=O)c1cccc(NS(=O)(=O)c2cc(OCC(N)=O)c(C)cc2Cl)c1	Bead autofluor 19294
COc1ccc(C2=NN(C(=O)c3cccc([N+](=O)[O-])c3)C(c3cccc([N+](=O)[O-])c3)C2)cc1 (centres undefined)	Bead autofluor 19134
COc1ccc(OC)c(N2C(=O)C(Cl)=C(N3CCCCC3)C2=O)c1	Bead autofluor 21020
N#Cc1c(N)[nH]c(=S)c(C#N)c1-c1ccccc1	Bead autofluor 20825
Cc1nnsc1C(=O)Nc1ccc(Cl)cc1	Bead autofluor 21839
CCc1cc(OCCN2C(=O)NC(C)(C)C2=O)ccc1Cl	Bead autofluor 20493
CCOC(=O)c1c(C)[nH]c(C)c1C(=O)COC(=O)c1cccc(S(=O)(=O)N(CC)CC)c1	none
COc1ccccc1N1CCN(C(=O)CN(C)S(=O)(=O)c2cc(C)ccc2OC)CC1	none
CCOC(=O)N1CCN(c2c(NCCN3CCN(Cc4ccccc4)CC3)c(=O)c2=O)CC1	none
CC1(C)NC(=O)N(CCCCOc2ccc(Cl)cc2)C1=O	Bead autofluor 23237
CC(=O)Nc1cccc(-c2ccnc3c2CC(C(=O)Nc2cccc(N(C)C)c2)O3)c1 (centres undefined)	none (no result: SARS 3CLpro inh)
O=C(N/N=C1/SCC(=O)N1Cc1ccco1)c1ccccc1F	none
CCOc1ccc2nc(SCC(=O)Nc3ccc4[nH]c(=O)[nH]c4c3)[nH]c2c1	none (no result: SARS 3CLpro inh)
COc1cccc(C(=O)Nc2ncc3c(n2)CC(C)CC3=O)c1 (centres undefined)	Bead autofluor 24790
CCOC(=O)c1cc(-c2ccc(C)cc2)n(CCC(=O)NCCN(C)C)c1C	Bead autofluor 22889
COC(=O)c1sccc1NC(=O)c1c(F)c(F)c(F)c(F)c1F	none (no result: SARS 3CLpro inh)
CCN1C(=O)/C(=C/c2ccc(C)s2)SC1=Nc1ccc(OC)cc1	none
CCOC(=O)CSCC(=O)Nc1cc(C)ccc1C	Bead autofluor 26149 (no result: CCHF vOTU inh)
CC1(C)Cc2nc3sc4c(=O)n(CC(=O)NCc5ccco5)cnc4c3cc2CO1	BoNT A protease inconclusive, Bead autofluor 19965
Cc1cccc(NC(=O)CCSc2nncn2C)c1	Bead autofluor 22260
O=c1cc(NCc2ccccc2)[nH]c(=O)[nH]1	none (no result: SARS 3CLpro inh)
O=C(O)C1CCCN1S(=O)(=O)c1cccc2nsnc12 (centres undefined)	none
CC(C)CN1C(=O)C[C@@]2(C(=O)N(C)c3ccc(NC(=O)C(F)(F)F)cc32)C1c1ccccc1 (some centres undefined)	none (no result: BoNT-F LC inh, Anthrax LF prot, SARS 3CLpro inh, BoNT A protease, Bead autofluor)
O=C1CC(c2ccccc2)n2nc(NC(=O)c3ccccc3)nc2N1 (centres undefined)	none
COC(=O)c1cc(NC(=O)CC2NCCNC2=O)cc(C(=O)OC)c1 (centres undefined)	none
Cc1ccc(C(=O)NCC(=O)OCC(=O)Nc2ccc(Cl)cc2C(F)(F)F)cc1C	BoNT-F LC inh 38
COc1cc(C(=O)Nc2ccc(S(=O)(=O)NC(C)C)cc2)cc(OC)c1OC	Bead autofluor 16279
Cc1cccc(NC(=O)C23CCC(C)(/C(=N/O)C2)C3(C)C)c1 (centres undefined)	none
CC(=O)N1CCOc2ccc(S(=O)(=O)NCCc3cccc(C)c3)cc21	none
O=C(CSc1nnc(-c2cccc(Cl)c2)o1)Nc1ccc2c(c1)OCCO2	BoNT A protease inconclusive, Bead autofluor 22299
Cc1oc(C2CC2)cc1C(=O)O	Bead autofluor 19572
Cc1cc(Nc2c(C)n(C)n(-c3ccccc3)c2=O)n2c(nc3ccccc32)c1C#N	none
O=C(Nc1cccnc1)c1cc(F)c(F)cc1Cl	none
Cc1ccccc1C(=O)NNC(=O)CSc1nc2ccccc2c(=O)[nH]1	none
CC(C)(C)C(=O)N(CCN(C(=O)C(C)(C)C)c1ccccc1)c1ccccc1	Bead autofluor 23201
O=C(Nc1ccc(C(=O)N2CCCCC2)cc1)C1CC1	none (no result: SARS 3CLpro inh)
COC(=O)c1cc2c(s1)-c1ccc(OC)cc1CC2	BoNT-F LC inh inconclusive
